PubChem BioAssay (NCATS)
Inconclusive results are not listed. The source made the active and inactive calls. Calls come from the whole dose curve; as a rule, active = well fitted inhibition curve with a large enough effect; inconclusive = small, poorly fitted or top-dose-only effect; inactive = flat fitted curve, though single readings scatter.

What was measured:
Assay in all cases: qHTS profiling for inhibitors of Plasmodium falciparum proliferation (AID 504749); note: nearly all actives have a fitted effect of over 60% in size
Settings in all cases: P. falciparum in erythrocytes, SYBR Green DNA, 72 h; series mostly up to 28.7 µM
3D7 = tested on: 3D7
Procedure, shortened: (§1)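 Readout was DNA-dye fluorescence from lysed cultures, ex 485/em 535 nm. Parasitized red cells had grown 72 h with compound; data scaled between 0.29 uM artemisinin and DMSO wells and corrected using vehicle-only plates.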

7G8 = tested on: 7G8
Procedure, shortened: as §1

CP185 = tested on: CP185
Procedure, shortened: as §1

CP194 = tested on: CP194
Procedure, shortened: as §1

CP201 = tested on: CP201
Procedure, shortened: as §1

CP237 = tested on: CP237
Procedure, shortened: as §1

CP238 = tested on: CP238
Procedure, shortened: as §1

CP262 = tested on: CP262
Procedure, shortened: as §1

CP265 = tested on: CP265
Procedure, shortened: as §1

CP266 = tested on: CP266
Procedure, shortened: as §1

CP268 = tested on: CP268
Procedure, shortened: as §1

CP286 = tested on: CP286
Procedure, shortened: as §1

CP305 = tested on: CP305
Procedure, shortened: as §1

CP335 = tested on: CP335
Procedure, shortened: as §1

DIV30 = tested on: DIV30
Procedure, shortened: as §1

Dd2 = tested on: Dd2
Procedure, shortened: as §1

ECU = tested on: ECU
Procedure, shortened: as §1

HB3 = tested on: HB3
Procedure, shortened: as §1

P94_40 = tested on: P94_40
Procedure, shortened: as §1

TAB109 = tested on: TAB109
Procedure, shortened: as §1
Potency is the fitted concentration of half-maximal effect.

Question: O=C(CC1NCCC[C@H]1O)Cn1cnc2cc(Br)c(Cl)cc2c1=O (stereo not given in full) was tested. Which Potency (3D7) did it give?
Answer: 1 µM (active)

Question: And the Potency (7G8)?
Answer: 1 µM (active)

Question: And the Potency (CP185)?
Answer: 2.82 µM (active)

Question: And the Potency (CP194)?
Answer: 4.78 µM (active)

Question: What about the Potency (CP201) of the same compound?
Answer: 3.38 µM (active)

Question: What about the Potency (CP237) of the same compound?
Answer: 3.55 µM (active)

Question: What about the Potency (CP238) of the same compound?
Answer: 3.98 µM (active)

Question: What about the Potency (CP262) of the same compound?
Answer: inactive

Question: What about the Potency (CP265) of the same compound?
Answer: 5.01 µM (active)

Question: What about the Potency (CP266) of the same compound?
Answer: 3.79 µM (active)

Question: What about the Potency (CP268) of the same compound?
Answer: 3.38 µM (active)

Question: And the Potency (CP286)?
Answer: 2 µM (active)

Question: What about the Potency (CP305) of the same compound?
Answer: 3.38 µM (active)

Question: What about the Potency (CP335) of the same compound?
Answer: 0.601 µM (active)

Question: What about the Potency (DIV30) of the same compound?
Answer: 3.38 µM (active)

Question: What about the Potency (Dd2) of the same compound?
Answer: 0.708 µM (active)

Question: And the Potency (ECU)?
Answer: 5.01 µM (active)

Question: What about the Potency (HB3) of the same compound?
Answer: 2 µM (active)

Question: What about the Potency (P94_40) of the same compound?
Answer: 1.41 µM (active)

Question: And the Potency (TAB109)?
Answer: 0.794 µM (active)
